Measurements from PubChem BioAssay (NCATS).
Inconclusive results are not listed. Unmarked numbers belong to inactive results. Activity calls are given as the source filed them. Calls come from the whole dose curve; as a rule, active = well fitted cell-killing curve with a large enough effect; inconclusive = small, poorly fitted or top-dose-only effect; inactive = flat fitted curve, though single readings scatter.

Test: Quantitative highthroughput screen to assess conditional lethalithy of NOMO1 cells grown in RPMI1640 with dialyzed fetal bovine serum (RPMI+ds) (AID 1963877); note: nearly all actives have a fitted effect of over 30% in size
Conditions: NOMO1 in RPMI+dialyzed FBS viability, ATP luminescence, 48 h; series mostly up to 45.8 µM; viability: at the top concentration
Excerpt: Assay Provider: Jason Cantor Ph.D.
Department of Biochemistry
University of Wisconsin-Madison, Madison, WI, USA
Chemical screening studies have identified drug sensitivities across hundreds of cancer cell lines but most putative therapeutics fail to translate. Discovery and development of drug candidates in models that more accurately reflect nutrient levels in human blood is a major challenge. Here we performed high-throughput screens in conventional versus Human Plasma-Like Medium (HPLM) to identify compounds that were "missed" when screening using the artificial culture condition. Sets of conditional anticancer compounds spanned phases of clinical development and included non-oncology drugs were assessed. […] We also traced conditional phenotypes for several chemotherapeutics to availability of HPLM-specific metabolites and confirmed others for compounds whose reported targets are encoded by nonessential genes. Our findings establish generalizable strategies for exploiting conditional lethality in HPLM to reveal therapeutic candidates and mechanisms of action in cancer cells.
Described herein are the results of each viability screens against three cell lines: NOMO1 (an acute myeloid leukemia cell line); P12-Ichikawa (a T-cell acute lymphoblastic leukemia); and SEM (a B-cell ALL). Each assay was screened using 3 different cell culture media: homemade human plasma-Like medium with 10% dialyzed fetal bovine serum (HPLM+ds); RPMI1640 with 10% untreated FBS and 5mM glucose (RPMI+s); and RPMI1640 with 10% dialyzed fetal bovine serum and 5 mM glucose (RPMI+ds).
PROTOCOL TABLE (as described by Inglese J, Shamu CE and Guy RK. 2007)
SEQUENCE No. (e.g., 1, 2, 3, etc.); […] (e.g., Cells, Incubation, Reagent, etc.); VALUE and DESCRIPTION.
1; Cells; 5 uL; white, solid bottom 1536-well Greiner assay plate.
2; Compounds; 23 nL; Kalypsis pin tool (Wako USA) equipped with a 1536-well pin head to transfer to the assay plates.
3; Incubation; 48 hours; 37C incubation.
4; Reagent; 3 uL; CellTiter Glo (Promega).
5; Incubation; 5 min, room temperature
6; Detection; Luminescence, Viewlux PerkinElmer.
NOTES (numbers refer to Sequence numbers above)
1. Briefly, 5 ul of cell reagent was dispensed using a Multidrop Combi Dispenser. The NOMO1 and SEM cells were plated at 500 cells/well and the P12-Ichikawa line at 1000 cells/well.
2. After seeding the cells, 23 nL of MIPE 4.1 library compounds (in DMSO) were added to each plate using a Kalypsys 1536 Pintool dispenser. Bortezomib at final concentration of […] and DMSO were added to each plate as positive and negative controls respectively. For each screen, MIPE 4.1 compounds were added over an eleven-point concentration range […] in 3-fold dilutions.
3. Each plate was covered with a stainless steel gasketed lid to prevent evaporation and incubated for 48 hour at 37C, 95% relative humidity, and 5% CO2.
4-5. Three microliter CellTilter-GloTM luminescent substrate mix (Promega) reagent was added to the assay plate and incubated at room temperature for 5 min.
6. The luminescence signal was measured using a ViewLux (PerkinElmer) multiplate reader with a 2 second exposure time per plate. Data for each compound were normalized as percent viability such that measurements for DMSO and the empty well controls in each plate were defined as 100% and 0%, respectively.
Potency is the fitted concentration of half-maximal effect.

Row | Compound | viability | Potency
1 | C[C@]12CCC3=C4CCC(=O)C=C4CC[C@@H]3[C@H]1CC[C@@]2(O)CC#N | 112% | –
2 | CC(C)=CC[C@@H](O)C1=CC(=O)c2c(O)ccc(O)c2C1=O | – | 2090 nM (active)
3 | COc1ccc(-c2coc3cc(O)ccc3c2=O)cc1 | 92.4% | –
4 | Cc1cc(Nc2cc(N3CCN(C)CC3)nc(C=Cc3ccccc3)n2)n[nH]1 | – | 3400 nM (active)
5 | CCC1=C(C)CN(C(=O)NCCc2ccc(S(=O)(=O)NC(=O)NC3CCC(C)CC3)cc2)C1=O (stereo not given) | 104% | –
6 | COC(=O)N1CCN(Cc2cccc(NC(=O)Nc3ccc(C)nc3)c2F)CC1 | 104% | –
7 | CC(C[N+](C)(C)C)OC(N)=O (stereo not given) | 108% | –
8 | CCOC(=O)C1=C(N)Oc2ccc(Br)cc2C1C(C#N)C(=O)OCC (stereo not given) | 94.5% | –
9 | O=C(Nc1cc(C(F)(F)F)cc(C(F)(F)F)c1)c1cc(Cl)ccc1O | – | 2960 nM (active)
10 | Cc1ccc(C(=O)Nc2cccc(C(F)(F)F)c2)cc1Nc1nc(-c2cccnc2)nc2c1cnn2C | 102% | –
11 | CC(=O)O[C@]1(C(C)=O)CC[C@H]2[C@@H]3C=C(C)C4=CC(=O)CC[C@]4(C)[C@@H]3CC[C@@]21C | 110% | –
12 | CN(c1nccc(=O)[nH]1)C1CCN(c2nc3ccccc3n2Cc2ccc(F)cc2)CC1 | 74.8% | –
13 | C[C@H]1C[C@@H]2[C@@H]([C@@H](O)C[C@@]3(C)[C@H]2CC[C@]3(O)C(=O)CO)[C@@]2(C)C=CC(=O)C=C12 | 96.6% | –
14 | CCCCCCCCCCCCCCCCCCCCCCO | 108% | –
15 | COc1cc2c(N3CCN(C(=O)Nc4ccc(OC(C)C)cc4)CC3)ncnc2cc1OCCCN1CCCCC1 | – | 8330 nM (active)
16 | Cc1cccc(Nc2ccncc2S(=O)(=O)NC(=O)NC(C)C)c1 | 84.3% | –
17 | COc1cc(C)c(C=CC(C)=CC=CC(C)=CC(=O)O)c(C)c1C | 81.7% | –
18 | CCN(CC)C(=S)SSC(=S)N(CC)CC | – | 2960 nM (active)
19 | Cc1cnc(CNC(=O)c2c(=O)c3ccc(N4CCCN(C)CC4)nc3n3c2sc2ccccc23)cn1 | 93.3% [at 23.2 µM] | –
20 | O=C(Nc1cccnn1)N1CCC(=Cc2cccc(Oc3ccc(C(F)(F)F)cn3)c2)CC1 | 101% | –

Row | Compound | viability | Potency
21 | COc1ccc2cccc(CCNC(C)=O)c2c1 | 95.1% | –
22 | Nc1[nH]c(=O)ncc1F | 74.8% | –
23 | CCCCC(F)(F)[C@@]1(O)CC[C@H]2[C@H](CC(=O)[C@@H]2CCCCCCC(=O)O)O1 | 92.8% | –
24 | CNS(=O)(=O)Cc1ccc2[nH]cc(CCN(C)C)c2c1 | 108% | –
25 | Cc1cc2nc3c(=O)[nH]c(=O)nc-3n(CC(O)C(O)C(O)CO)c2cc1C (stereo not given) | 82.4% | –
26 | CCOc1cc(C=C2C(=O)N(c3ccccc3)N=C2C)cc(Cl)c1OCC(=O)OC | 98.3% | –
27 | CC(=O)[C@]1(O)Cc2c(O)c3c(c(O)c2[C@@H](O[C@H]2C[C@H](N)[C@@H](O)[C@H](C)O2)C1)C(=O)c1ccccc1C3=O | – | 3720 nM (active)
28 | CN(C)C(=O)C(CCN1CCC(O)(c2ccc(Cl)cc2)CC1)(c1ccccc1)c1ccccc1 | – | 20900 nM (active)
29 | COc1ccc(CC2SC(=O)NC2=O)cc1C(=O)NCc1ccc(C(F)(F)F)cc1 (stereo not given) | 105% | –
30 | O=c1[nH]c(=O)n([C@H]2C[C@@H](O)[C@@H](CO)O2)cc1F | – | 14.8 nM (active)
31 | C#C[C@]1(O)CC[C@H]2[C@H]3CCc4cc(OC)ccc4[C@H]3CC[C@@]21C | 105% | –
32 | O=c1[nH]c(=O)n([C@H]2C[C@@H](O)[C@@H](CO)O2)cc1C=CBr | 83.9% | –
33 | COc1nc(C)nc(Cl)c1NC1=NCCN1 | 98.6% | –
34 | Cc1ncc([N+](=O)[O-])n1CC(C)O (stereo not given) | 89.5% | –
35 | COc1ccc2[nH]cc(CCNC(C)=O)c2c1 | 102% | –
36 | Cc1cccc(Nc2nc(-c3ccncc3)cs2)c1 | 81.2% | –
37 | C[C@]12CCC(=O)C=C1[C@@H]1CC1[C@H]1[C@H]3[C@@H]4C[C@H]4[C@@]4(CCC(=O)O4)[C@@]3(C)CC[C@H]12 (stereo not given in full) | 84.4% | –
38 | CC1(C)CCC(c2ccc(Cl)cc2)=C(CN2CCN(c3ccc(C(=O)NS(=O)(=O)c4ccc(N[C@H](CCN5CCOCC5)CSc5ccccc5)c(S(=O)(=O)C(F)(F)F)c4)cc3)CC2)C1 | – | 264 nM (active)
39 | CCNC(=O)[C@H]1O[C@@H](n2cnc3c(N)nc(NCCc4ccc(CCC(=O)O)cc4)nc32)[C@H](O)[C@H]1O | 98.6% | –
40 | CC(C)[C@H](C(=O)Nc1ccc(C(=O)NO)cc1)c1ccccc1 | – | 2640 nM (active)
